# Data: the supplement of paper PMC10498489
# Hit rate of the full screen: of about 2,300 compounds, about 330 (14%) showed activity. Not all results are given here. Unmarked numbers belong to inactive results.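 The calls were made as follows: active = median modified Z-score above 1.96; inactive = 1.96 or below.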
# Tested on: HepG2 Srxn1-GFP reporter cells (+30 nM CDDO-Me)
# Experiment: Srxn1-GFP intensity median modified Z-score relative to plate median; higher = stronger NRF2 / oxidative stress reporter activation, active = hit call of the paper
# Conditions: 10 µM; exposure time: 24h
# How it was run: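 The per-plate modified Z-score of GFP intensity, taken as a median across replicates, is what each value represents. Three replicate plates of HepG2 Srxn1-GFP BAC reporter cells were exposed for 24 h to an NRF2 activator at 30 nM combined with compound at 10 μM (≤0.1% DMSO). Cytoplasmic GFP per cell was read from confocal images, excluding any with under 100 cells, and scaling used 1.4826 × median absolute deviation.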
row,Compound,Srxn1-GFP intensity median modified Z-score
1,O=C(C(O)CO)C(O)CO (stereo not drawn) [euspeclibcmpd2280],-0.0858
2,NCCSSCCN [euspeclibcmpd2395],-0.505
3,C=Cc1c(C=c2[nH]c(=Cc3[nH]c(C=c4[nH]c(O)c(C=C)c4=C)c(C)c3CCC(=O)O)c(CCC(=O)O)c2C)[nH]c(O)c1C [euspeclibcmpd1536],0.744
4,CC(CCc1ccc(O)cc1)NCC(O)c1ccc(O)cc1 (stereo not drawn) [euspeclibcmpd467],0.894
5,N=c1nc(-c2cc(Cl)ccc2Cl)[nH]c(=N)[nH]1 [euspeclibcmpd1188],0.145
6,C=C(C)c1cc(O)c(C)cc1O [euspeclibcmpd1354],6.7 (active)
7,CCCCCCCCCCOc1cc2c(=O)c(C(=O)OCC)c[nH]c2cc1OCC [euspeclibcmpd775],0
8,CC(=O)Nc1cc2ccccc2oc1=O [euspeclibcmpd1797],0.241
9,Oc1cc2c(cc1O)=C1c3ccc(O)c(O)c3OCC1(O)C=2 (stereo not drawn) [euspeclibcmpd1969],-0.521
10,COc1cc(-c2coc3cc(O)c(OC)c(O)c3c2=O)cc(O)c1OC [euspeclibcmpd1394],1.24
11,CN1CCC(=C2c3ccccc3C=Cc3ccccc32)CC1 [euspeclibcmpd890],7.54 (active)
12,CC[C@]1(O)CC2CN(CCc3c([nH]c4ccccc34)[C@@](C(=O)OC)(c3cc4c(cc3OC)N(C)[C@H]3[C@@](O)(C(=O)OC)[C@H](OC(C)=O)[C@]5(CC)C=CCN6CC[C@]43[C@@H]65)C2)C1 (stereo partly drawn) [euspeclibcmpd320],25.8 (active)
13,CN(N=O)C(=O)N[C@@H]1[C@@H](O)[C@H](O)[C@@H](CO)O[C@@H]1O [euspeclibcmpd271],0.0066
14,CCOC(=O)CCCCCCCCCCCCC1C=CCC1 (stereo not drawn) [euspeclibcmpd2000],-0.411
15,CC(C)CC1NC(=O)C(CCCN)NC(=O)C(C(C)C)NC(=O)C(Cc2ccc(O)cc2)NC(CCC(=O)O)C(=O)NC(CC(N)=O)C(=O)C(Cc2ccccc2)NC(=O)C(Cc2ccccc2)NC(=O)C2CCCN2C(=O)C(Cc2ccccc2)NC1=O (stereo not drawn) [euspeclibcmpd1841],2.86 (active)
16,CC=C(c1ccc(O)cc1)C(CC)c1ccc(O)cc1 (stereo not drawn) [euspeclibcmpd93],0.179
17,O=C(O)CN(CCN(CC(=O)O)CC(=O)O)CCN(CC(=O)O)CC(=O)O [euspeclibcmpd916],-0.735
18,COc1ccc2c(=O)c(OC)c(-c3ccccc3)oc2c1 [euspeclibcmpd1977],0.483
19,NC[C@H]1O[C@H](O[C@H]2[C@H](O)[C@@H](O[C@H]3O[C@H](CO)[C@@H](O)[C@H](N)[C@H]3O)[C@H](N)C[C@@H]2N)[C@H](N)[C@@H](O)[C@@H]1O [euspeclibcmpd351],0.19
20,CC1(C)C2CC[C@]3(C)C(C(=O)C=C4C5C[C@@](C)(C(=O)O)CC[C@]5(C)CC[C@]43C)[C@@]2(C)CC[C@@H]1O (stereo partly drawn) [euspeclibcmpd1147],-1.35
21,OC[C@@H](O)[C@@H](O)[C@H](O)[C@@H](O)CO [euspeclibcmpd2147],-0.0321
22,Nc1ccc(S(N)(=O)=O)cc1 [euspeclibcmpd1042],-0.418

row,Compound,Srxn1-GFP intensity median modified Z-score
1,COC(=O)C1=C(C)N=C(C)C(C(=O)OC(C)C)C1c1cccc2nonc12 (stereo not drawn) [euspeclibcmpd996],-0.132
2,CC(C)CCCC(C)[C@H]1CCC2C3CC=C4CC(=O)CC[C@]4(C)C3CC[C@@]21C (stereo partly drawn) [euspeclibcmpd1330],-0.35
3,COc1ccc(C(=O)NCc2ccc(CN(C)C)cc2)cc1OC,0.376
4,Cc1cc(CC(C)CC(C)(C)C)n(O)c(=O)c1 (stereo not drawn) [euspeclibcmpd627],0.455
5,CN1CCN(CCCN2c3ccccc3Sc3ccc(C(F)(F)F)cc32)CC1 [euspeclibcmpd306],0.328
6,Cc1[nH]c(=O)c(C#N)cc1-c1ccncc1 [euspeclibcmpd1241],2.87 (active)
7,O=c1ccn([C@@H]2O[C@H](CO)[C@@H](O)[C@H]2O)c(=O)[nH]1 [euspeclibcmpd2258],-0.304
8,COc1ccc(-c2cc(=O)c3c(O)cc(OC)c(OC)c3o2)c(OC)c1 [euspeclibcmpd1657],0.259
9,OC[C@H]1O[C@H](OC[C@H]2O[C@@H](O)[C@H](O)[C@@H](O)[C@@H]2O)[C@H](O)[C@@H](O)[C@H]1O [euspeclibcmpd1651],-0.055
10,CC1C(=O)O[C@H]2CC34[C@H]5CC(C(C)(C)C)C36C(=O)C(O)O[C@H]6OC4(C(=O)O5)[C@@]12O (stereo partly drawn) [euspeclibcmpd2300],-0.422
11,C#C[C@]1(O)CCC2C3CCc4cc(O)ccc4C3CC[C@@]21C (stereo partly drawn) [euspeclibcmpd121],0.17
12,CCCOc1ccc2[nH]c(=NC(=O)OC)[nH]c2c1 [euspeclibcmpd575],5.09 (active)
13,CCC(=O)OCC(=O)C1(OC(=O)CC)C(C)CC2C3C(Cl)C=C4CC(=O)C=CC4(C)C3C(O)CC21C (stereo not drawn) [euspeclibcmpd1830],-0.727
14,CN1C2CC[C@H]1C[C@@H](OC(=O)C(O)c1ccccc1)C2 (stereo partly drawn) [euspeclibcmpd2075],0.0546
15,CC=C(C1=CC(=O)C(OC)=C(OC)C1=O)c1ccccc1 [euspeclibcmpd1978],-0.444
16,O=C1/C(=C\c2cccs2)CC/C1=C\c1cccs1,2.51 (active)
17,CN1CCN(C2N=c3cc(Cl)ccc3=Nc3ccccc32)CC1 (stereo not drawn) [euspeclibcmpd804],0.387
18,C[C@]12CCC(=O)CC1=CCC1C2[C@@H](O)C[C@@]2(C)C1CC[C@]2(O)C(=O)CO (stereo partly drawn) [euspeclibcmpd5],-0.578
19,CC(C)=CCCC1(C)C=Cc2c(O)c3c(c(CC=C(C)C)c2O1)OC12C(=CCCC1C(C)(C)O[C@@]2(C=CC(C)C(=O)O)C(=O)O)C3=O (stereo partly drawn) [euspeclibcmpd1701],6.67 (active)
20,NC(=O)NC(CCC(=O)O)C(=O)O (stereo not drawn) [euspeclibcmpd1209],0.184
21,O=C(O)/C=C/C=C/c1ccccc1 [euspeclibcmpd1620],-0.147
